# Source: PubChem (several laboratories)
# NCOA2 inhibitor: human SRC2 (NCOA2) inhibition. Q15596. HEK293 GAL4-SRC2 luciferase reporter, luminescence. inhibition, % at 9 µM. hit rate 0.17% among 370,000. AID 651957;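 active = inhibition above the mean inhibition of all tested compounds plus 3 SD, set per campaign, cut at about 52% in these data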;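 note: 0% = DMSO treated cells and 100% = cells given Gossypol at 36 µM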
# NR5A2 inv ag: suppresses constitutive activity of human LRH-1; O00482; HEK293T StAR-luciferase reporter, LRH-1 transfected, 24 h; inhibition, % at 3.6 µM; hit rate 0.13% among 360,000; AID 602396;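 active = inhibition above the mean inhibition of all tested compounds plus 3 SD, cut at about 73% in these data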;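 note: 0% = DMSO wells and 100% = reporter-only cells lacking LRH-1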
# Target sequence (O00482 whole entry, looked up): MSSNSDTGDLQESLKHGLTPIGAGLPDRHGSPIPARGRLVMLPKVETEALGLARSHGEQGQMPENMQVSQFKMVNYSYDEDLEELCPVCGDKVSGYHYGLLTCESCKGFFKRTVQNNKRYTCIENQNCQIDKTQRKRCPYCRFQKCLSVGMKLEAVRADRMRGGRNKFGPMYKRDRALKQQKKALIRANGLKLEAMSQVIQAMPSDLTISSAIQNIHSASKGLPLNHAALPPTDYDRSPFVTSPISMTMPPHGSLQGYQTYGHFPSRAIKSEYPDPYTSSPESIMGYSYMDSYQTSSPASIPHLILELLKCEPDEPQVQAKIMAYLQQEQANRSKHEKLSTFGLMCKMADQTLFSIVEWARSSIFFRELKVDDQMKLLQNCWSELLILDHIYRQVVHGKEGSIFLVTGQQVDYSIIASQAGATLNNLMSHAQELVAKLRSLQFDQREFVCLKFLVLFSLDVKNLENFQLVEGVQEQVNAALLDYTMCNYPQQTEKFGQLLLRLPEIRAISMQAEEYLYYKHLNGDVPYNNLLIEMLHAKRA
# SRC3 inh: human NCOA3 inhibition. AID 588352. hit rate 0.17% among 360,000. inhibition, % at 3.6 µM. HEK293 GAL4-SRC3 luciferase reporter, luminescence. Q9Y6Q9;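 active = inhibition above a per-campaign cutoff, the mean of all compounds plus 3 SD, cut at about 60% in these data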;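 note: 0% = DMSO-treated cells and 100% = gossypol-treated cells at 36 µM; higher means less SRC3-driven luciferase light from the GAL4 reporter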
# SRC1 inh: human NCOA1 inhibition; hit rate 0.12% among 360,000; Q15788; HEK293 GAL4-SRC1 luciferase reporter, luminescence; inhibition, % at 3.6 µM;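 active = inhibition above the campaign mean plus 3 SD, with each screening campaign given its own cutoff, cut at about 60% in these data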;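 note: 0% = DMSO treated cells and 100% = gossypol at 36 µM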
# Gli-Sufu block: antagonists of Gli-Sufu signaling; Sufu-KO-LIGHT fibroblasts, Gli luciferase reporter luminescence; inhibition, % at 5 µM; hit rate 0.74% among 340,000; AID 588413;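 active = inhibition above about 55%, limit read from the data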;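 note: 0% = DMSO-treated cells and 100% = wells with medium but no cells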
# COUP-TFII inh: blocks human COUP-TFII nuclear receptor. P24468. inhibition, % at 8.6 µM. HEK293T NGFI-A luciferase reporter, luminescence. hit rate 0.7% among 370,000;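 active = inhibition above a per-plate cutoff, mean inhibition of test wells between control levels plus 3 SD, cut at about 38% in these data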;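 note: cells cotransfected with COUP-TFII expression vector driving the NGFI-A reporter; 0% = median of COUP-TF2 test wells and 100% = reporter-only cells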
# Gli-Sufu confirm: confirmation of Gli-SUFU pathway antagonists; AID 602428; hit rate 40% among 2,500; inhibition, % at 5 µM; Sufu-KO-LIGHT cells, Gli luciferase reporter, luminescence; shares compounds with Gli-Sufu block;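 active = mean inhibition at 5 µM reaching about 45%, limit read from the data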;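 note: plate controls were DMSO-treated cells for no effect and wells lacking cells for full effect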
# SufuKO cytotox: counter-screen for Gli-SUFU antagonists: cytotoxicity; shares compounds with Gli-Sufu block; Sufu-KO-LIGHT cells cytotoxicity, ATP luminescence; cytotoxicity, % at 5 µM; hit rate 32% among 2,500;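 active = mean cytotoxicity at 5 µM above about 25%, limit read from the data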;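 note: cells exposed to compound overnight for roughly 16 to 18 hours; plate controls were DMSO wells with cells for no effect and medium without cells for full effect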
# Wnt3a cs: inhibits Wnt3a reporter, counter-screen for Gli-SUFU antagonists; shares compounds with Gli-Sufu block; Wnt-LIGHT cells, Wnt3a-driven luciferase reporter, luminescence; inhibition, % at 6.25 µM; hit rate 20% among 2,500;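 active = mean inhibition above about 25%, limit read from the data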
# VP16 Luc counter: counter-screen for COUP-TFII antagonists: inhibitors of VP16. shares compounds with COUP-TFII inh. HEK293 Gal4-VP16 luciferase reporter, luminescence. inhibition, % at 8.5 µM. hit rate 25% among 2,500; in the data active = inhibition above about 13%
# COUP-TFII conf: COUP-TFII (NR2F2) inhibition, confirmation assay | AID 687008 | shares compounds with COUP-TFII inh | HEK293 NGFI-A luciferase reporter, luminescence | hit rate 45% among 2,500 | inhibition, % at 8.5 µM;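 active = mean inhibition over three repeats above a set limit taken from the earlier primary screen, cut at about 38% in these data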;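 note: 100% = cells given the luciferase reporter alone without the COUP-TF2 vector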
# * hit, by the source's call; · = not tested or not shown. Most compounds without a hit are left out; they make up all but 1.3% or so of the library.
SMILES,NCOA2 inhibitor,NR5A2 inv ag,SRC3 inh,SRC1 inh,Gli-Sufu block,COUP-TFII inh,Gli-Sufu confirm,SufuKO cytotox,Wnt3a cs,VP16 Luc counter,COUP-TFII conf
S=C(NN=C1CCCCC1=NNC(=S)N1CCOCC1)N1CCOCC1,13.5,·,·,·,·,3.0,·,·,·,·,·
COC(=O)[C@]12C[C@H](CC(=O)NCc3ccc(C)o3)C(=O)N(CCC3=CCCCC3)C1=C[C@H](C1CCCC1)O[C@@H]2C,-11.1,·,·,·,·,5.7,·,·,·,·,·
CCN(CC)S(=O)(=O)c1cc(NC(=O)CNc2cccc(S(=O)(=O)N3CCOCC3)c2)ccc1C,-0.2,38.1,27.6,36.5,95.4*,56.5*,45.8*,36.2*,10.0,8.3,53.6*
CCN(CC)S(=O)(=O)c1cccc(NC(=O)CNc2cccc(S(=O)(=O)N3CCCC3)c2)c1,23.1,44.4,25.7,3.3,73.3*,64.3*,74.8*,37.6*,20.8,5.8,64.9*
COc1ccc([C@H]2CC(=O)C=C(c3ccnc4ccc(Cl)cc34)C2)cc1,-15.7,21.1,21.7,30.7,74.2*,68.9*,68.3*,20.8,38.0*,11.9,64.9*
COc1ccc(NC(=O)c2oc3ccccc3c2NC(=O)c2ccco2)cc1,-18.4,15.2,11.1,-17.7,-3.8,1.6,·,·,·,·,·
CN(Cc1nccs1)C(=O)c1cc(COc2cccc3cnccc23)on1,40.1,34.8,42.0,28.2,58.0*,54.4*,41.5,19.8,-0.2,4.6,46.6*
COc1ccc(N2CCN(c3ncnc4c3[nH]c3ccccc34)CC2)cc1,21.5,37.9,32.0,29.6,71.0*,52.0*,79.7*,24.4,21.4,6.1,60.6*
O=C(/C=C/c1cccc2ccccc12)c1ccncc1,27.5,20.9,20.5,3.6,52.3,39.5*,47.0*,36.6*,15.5,-12.4,19.3
Cc1csc2ncnc(NC3CCN(Cc4ccccc4)CC3)c12,23.0,37.6,19.9,-1.6,69.5*,59.5*,75.2*,21.7,43.6*,7.4,59.1*
C#CCN(C[C@H]1[C@H](OC(=O)NCCCCCC)[C@H](OC(=O)NCCCCCC)CN(C(=O)OC(C)C)N1C(=O)OC(C)C)S(=O)(=O)c1ccc(C)cc1,-4.0,·,·,·,·,16.8,·,·,·,·,·
O=C(CSc1nnc(Cn2nnc3ccccc32)o1)N(Cc1ccc(F)cc1)c1ccccc1,24.0,50.5,31.9,29.4,68.3*,78.5*,56.8*,44.7*,21.0,-0.4,62.2*
O=C(Nc1ccncc1)c1ccc(-c2ccccc2)cc1,-35.0,-8.1,8.0,-30.7,57.8*,62.0*,55.0*,23.5,-84.3,-87.4,33.1
COc1cccc(CNC(=O)CCNC(=O)c2ccco2)c1,15.7,11.6,14.7,1.2,-7.3,-5.0,·,·,·,·,·
Cc1cc(=O)[nH]c(SCC(=O)Nc2ccc(Cl)cc2)n1,-11.9,·,·,·,·,12.8,·,·,·,·,·
COc1ccc(CN2CCC(CNC(=O)NC3CCCC3)CC2)cc1,13.1,·,·,·,·,24.1,·,·,·,·,·
COC(=O)[C@]12C[C@H](CC(=O)NCC34CC5CC(CC(C5)C3)C4)C(=O)N(Cc3ccccc3)C1=C[C@H](C(C)C)O[C@@H]2C1CC1,10.1,·,·,·,·,-2.2,·,·,·,·,·
Cc1ccc(NCC(=O)Nc2cccc(S(=O)(=O)N(C)C)c2)cc1S(=O)(=O)N1CCCCCC1,13.8,22.9,25.8,21.1,51.4,49.1*,40.9,24.9,-6.5,12.1,32.4
CC(C)Cc1ccc(C(C)C(=O)Nc2cccnc2)cc1 (stereo not drawn),14.3,25.8,15.7,10.4,65.7*,46.1*,44.5,18.9,19.3,2.5,41.4*
O=C(CSc1nnnn1-c1ccc(Cl)cc1)Nc1cccnc1Cl,1.5,27.4,18.3,2.7,8.4,15.8,·,·,·,·,·
O=C(Nc1ccc(F)cc1)OCCCN1C(=O)CCC12CCCCC2,-35.2,·,·,·,·,-3.6,·,·,·,·,·
CN(C)c1cc[n+](Cc2c(Cl)cccc2Cl)cc1,-0.1,45.9,22.6,5.7,72.9*,47.0*,67.5*,17.1,29.7*,4.8,34.0
CCN(Cc1ccccc1)C(=O)Nc1c(Cl)cccc1Cl,-7.2,·,·,·,·,-8.3,·,·,·,·,·
CC1CC(=O)N(c2ccc(C(C)C)cc2)C(=O)C1,10.6,6.0,12.7,16.8,53.5,0.9,21.5,16.4,-17.1,·,·
Cc1ccc(CN(C)C[C@H]2OCc3cnnn3CCCC(=O)N([C@H](C)CO)C[C@@H]2C)cc1,15.8,·,·,·,·,8.5,·,·,·,·,·
SMILES,NCOA2 inhibitor,NR5A2 inv ag,SRC3 inh,SRC1 inh,Gli-Sufu block,COUP-TFII inh,Gli-Sufu confirm,SufuKO cytotox,Wnt3a cs,VP16 Luc counter,COUP-TFII conf
CN(Cc1ccccc1)C(=O)c1ccc(NC(=O)Cc2ccc(NC(=O)C3CCCN(C(=O)C4CCC4)C3)cc2)cc1 (stereo not drawn),-0.7,-0.8,11.9,2.1,-1.2,10.4,·,·,·,·,·
CC1(C)CC(N2CCCC2)=CC(=[N+]2CCCCCC2)C1,13.0,68.7,38.3,35.0,82.8*,59.7*,87.9*,34.5*,42.0*,14.1*,58.2*
CCOC(=O)CC1CCCCN1C(=O)c1cc(COc2cccc3cnccc23)on1 (stereo not drawn),31.8,43.4,31.4,23.1,74.2*,70.9*,62.3*,20.5,24.5,16.3*,77.7*
NC(=O)c1ccccc1OCC(=O)N1CCC(Cc2ccccc2)CC1,7.2,26.5,4.8,17.4,52.7,64.2*,45.8*,17.4,27.1*,5.6,39.3*
COC(=O)C1=C(C)N(Cc2ccccc2C(F)(F)F)C(=NCc2ccc(OC)cc2)NC1c1cccc(F)c1 (stereo not drawn),-10.5,·,·,·,·,-20.9,·,·,·,·,·
CSC1SCC2C(=O)N(C)C(C(C)C)C(=O)OCC(NC(=O)c3cnc4ccccc4n3)C(=O)NC(C)C(=O)N(C)C1C(=O)N(C)C(C(C)C)C(=O)OCC(NC(=O)c1cnc3ccccc3n1)C(=O)NC(C)C(=O)N2C (stereo not drawn),65.7*,95.7*,86.3*,84.9*,80.2*,51.1*,84.8*,72.6*,102.2*,29.4*,38.1*
CCCCCCC[N+](CC)(CC)CCCCc1ccc(Cl)cc1,-24.6,70.2,52.2,4.0,84.8*,40.8*,87.8*,25.6*,9.8,14.8*,24.9
CO[C@@H]1[C@H](O)CC[C@]2(O)CN(c3ccc(F)cc3)[C@](C)([C@H](O)CC=C(C)C)[C@@H]12,-9.7,·,·,·,·,7.9,·,·,·,·,·
